What was measured:
Experiment in all cases: SPOT peptide array binding signal intensity (averaged, normalized) (arbitrary units (background-subtracted, floor 0; scale differs between SH3 domains)); higher = stronger binding of the SH3 domain to the peptide
[1] = biological target: CaNbp2
How it was run: (§1)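 Four yeast species supplied the SH3 domains, which were expressed as GST fusions in E. coli BL21(DE3) and purified on glutathione Sepharose. Incubation with cellulose membranes carrying synthetic 15-mer peptides, cysteines exchanged for serines, ran overnight at 4°C at 10 μg/ml in TBS-based blocking buffer. Binding signal is reported as normalized, background-subtracted spot intensity averaged over replicates, in arbitrary units not shared between domains.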

[2] = biological target: CaRvs167
How it was run: as §1

[3] = biological target: CaRvs167-3
How it was run: as §1

[4] = biological target: CaSho1
How it was run: as §1

[5] = biological target: CaSla1-D1-D2
How it was run: as §1

[6] = biological target: CaSla1-D3
How it was run: as §1

[7] = biological target: ScAbp1
How it was run: as §1

[8] = biological target: ScBbc1
How it was run: as §1

[9] = biological target: ScBem1-D1
How it was run: as §1

[10] = biological target: ScBzz1-D1
How it was run: as §1

[11] = biological target: ScBzz1-D2
How it was run: as §1

[12] = biological target: ScCyk3
How it was run: as §1

[13] = biological target: ScFus1
How it was run: as §1

[14] = biological target: ScHof1
How it was run: as §1

[15] = biological target: ScHse1
How it was run: as §1

[16] = biological target: ScLsb1
How it was run: as §1

[17] = biological target: ScLsb2
How it was run: as §1

[18] = biological target: ScLsb3
How it was run: as §1

[19] = biological target: ScLsb4
How it was run: as §1

[20] = biological target: ScMyo3
How it was run: as §1

[21] = biological target: ScMyo5
How it was run: as §1

[22] = biological target: ScNbp2
How it was run: as §1

[23] = biological target: ScPex13
How it was run: as §1

[24] = biological target: ScRvs167
How it was run: as §1

[25] = biological target: ScSho1
How it was run: as §1

[26] = biological target: ScSla1-D1-D2
How it was run: as §1

[27] = biological target: ScSla1-D3
How it was run: as §1

[28] = biological target: SpAbp1-D1
How it was run: as §1

[29] = biological target: SpBbc1
How it was run: as §1

[30] = biological target: SpBzz1-D1
How it was run: as §1

[31] = biological target: SpBzz1-D2
How it was run: as §1

[32] = biological target: SpCyk3
How it was run: as §1

[33] = biological target: SpHof1
How it was run: as §1

[34] = biological target: SpHof1-2
How it was run: as §1

[35] = biological target: SpHof1-3
How it was run: as §1

[36] = biological target: SpHse1
How it was run: as §1

[37] = biological target: SpLsb1
How it was run: as §1

[38] = biological target: SpLsb4
How it was run: as §1

[39] = biological target: SpMyo1
How it was run: as §1

[40] = biological target: SpNbp2
How it was run: as §1

[41] = biological target: SpPex13
How it was run: as §1

[42] = biological target: SpRvs167
How it was run: as §1

[43] = biological target: SpSla1-D1-D2
How it was run: as §1

[44] = biological target: SpSla1-D3
How it was run: as §1

[45] = biological target: AgAbp1
How it was run: as §1

[46] = biological target: AgBbc1
How it was run: as §1

[47] = biological target: AgBem1-D1
How it was run: as §1

[48] = biological target: AgBzz1-D1
How it was run: as §1

[49] = biological target: AgBzz1-D2
How it was run: as §1

[50] = biological target: AgCyk3
How it was run: as §1

[51] = biological target: AgFus1
How it was run: as §1

[52] = biological target: AgHof1
How it was run: as §1

[53] = biological target: AgHse1
How it was run: as §1

[54] = biological target: AgLsb1
How it was run: as §1

[55] = biological target: AgLsb4
How it was run: as §1

[56] = biological target: AgMyo5
How it was run: as §1

[57] = biological target: AgNbp2
How it was run: as §1

[58] = biological target: AgRvs167
How it was run: as §1

[59] = biological target: AgSho1
How it was run: as §1

[60] = biological target: AgSla1-D1-D2
How it was run: as §1

[61] = biological target: AgSla1-D3
How it was run: as §1

[62] = biological target: CaAbp1-D1
How it was run: as §1

[63] = biological target: CaAbp1-D2
How it was run: as §1

[64] = biological target: CaBbc1
How it was run: as §1

[65] = biological target: CaBem1-D1
How it was run: as §1

[66] = biological target: CaBzz1-D1
How it was run: as §1

[67] = biological target: CaBzz1-D2
How it was run: as §1

[68] = biological target: CaCyk3
How it was run: as §1

[69] = biological target: CaFus1
How it was run: as §1

[70] = biological target: CaHof1
How it was run: as §1

[71] = biological target: CaHse1
How it was run: as §1

[72] = biological target: CaLsb1
How it was run: as §1

[73] = biological target: CaLsb4
How it was run: as §1

[74] = biological target: CaMyo5
How it was run: as §1

PPPPPPPPPPLPQSL
SPOT peptide array binding signal intensity [1]: 67.5 | SPOT peptide array binding signal intensity [2]: ≤ 0 | SPOT peptide array binding signal intensity [3]: ≤ 0 | SPOT peptide array binding signal intensity [4]: 4 | SPOT peptide array binding signal intensity [5]: ≤ 0 | SPOT peptide array binding signal intensity [6]: ≤ 0 | SPOT peptide array binding signal intensity [7]: 1 | SPOT peptide array binding signal intensity [8]: ≤ 0 | SPOT peptide array binding signal intensity [9]: ≤ 0 | SPOT peptide array binding signal intensity [10]: 4 | SPOT peptide array binding signal intensity [11]: 2 | SPOT peptide array binding signal intensity [12]: ≤ 0 | SPOT peptide array binding signal intensity [13]: ≤ 0 | SPOT peptide array binding signal intensity [14]: 92.8 | SPOT peptide array binding signal intensity [15]: 19 | SPOT peptide array binding signal intensity [16]: ≤ 0 | SPOT peptide array binding signal intensity [17]: ≤ 0 | SPOT peptide array binding signal intensity [18]: 49 | SPOT peptide array binding signal intensity [19]: ≤ 0 | SPOT peptide array binding signal intensity [20]: 1500 | SPOT peptide array binding signal intensity [21]: 677 | SPOT peptide array binding signal intensity [22]: ≤ 0 | SPOT peptide array binding signal intensity [23]: 526 | SPOT peptide array binding signal intensity [24]: ≤ 0 | SPOT peptide array binding signal intensity [25]: 28.5 | SPOT peptide array binding signal intensity [26]: 3.5 | SPOT peptide array binding signal intensity [27]: ≤ 0 | SPOT peptide array binding signal intensity [28]: 4 | SPOT peptide array binding signal intensity [29]: 1 | SPOT peptide array binding signal intensity [30]: 4430 | SPOT peptide array binding signal intensity [31]: 41 | SPOT peptide array binding signal intensity [32]: ≤ 0 | SPOT peptide array binding signal intensity [33]: ≤ 0 | SPOT peptide array binding signal intensity [34]: 4 | SPOT peptide array binding signal intensity [35]: ≤ 0 | SPOT peptide array binding signal intensity [36]: 13.5 | SPOT peptide array binding signal intensity [37]: 0.5 | SPOT peptide array binding signal intensity [38]: 23 | SPOT peptide array binding signal intensity [39]: 1510 | SPOT peptide array binding signal intensity [40]: 17 | SPOT peptide array binding signal intensity [41]: ≤ 0 | SPOT peptide array binding signal intensity [42]: 72.5 | SPOT peptide array binding signal intensity [43]: ≤ 0 | SPOT peptide array binding signal intensity [44]: ≤ 0

PSPSSSPPPIPKTAN
SPOT peptide array binding signal intensity [45]: 6.5 | SPOT peptide array binding signal intensity [46]: 2.5 | SPOT peptide array binding signal intensity [47]: 5 | SPOT peptide array binding signal intensity [48]: 2 | SPOT peptide array binding signal intensity [49]: 22.5 | SPOT peptide array binding signal intensity [50]: 1 | SPOT peptide array binding signal intensity [51]: 0.5 | SPOT peptide array binding signal intensity [52]: ≤ 0 | SPOT peptide array binding signal intensity [53]: 27 | SPOT peptide array binding signal intensity [54]: 1 | SPOT peptide array binding signal intensity [55]: ≤ 0 | SPOT peptide array binding signal intensity [56]: 1760 | SPOT peptide array binding signal intensity [57]: ≤ 0 | SPOT peptide array binding signal intensity [58]: 2.33 | SPOT peptide array binding signal intensity [59]: 2.5 | SPOT peptide array binding signal intensity [60]: 2.5 | SPOT peptide array binding signal intensity [61]: ≤ 0 | SPOT peptide array binding signal intensity [62]: ≤ 0 | SPOT peptide array binding signal intensity [63]: 9 | SPOT peptide array binding signal intensity [64]: 1 | SPOT peptide array binding signal intensity [65]: ≤ 0 | SPOT peptide array binding signal intensity [66]: 112 | SPOT peptide array binding signal intensity [67]: 15 | SPOT peptide array binding signal intensity [68]: 1 | SPOT peptide array binding signal intensity [69]: 31.5 | SPOT peptide array binding signal intensity [70]: ≤ 0 | SPOT peptide array binding signal intensity [71]: ≤ 0 | SPOT peptide array binding signal intensity [72]: ≤ 0 | SPOT peptide array binding signal intensity [73]: 4.5 | SPOT peptide array binding signal intensity [74]: 386 | SPOT peptide array binding signal intensity [1]: 15.5 | SPOT peptide array binding signal intensity [2]: ≤ 0 | SPOT peptide array binding signal intensity [3]: 3 | SPOT peptide array binding signal intensity [4]: 5 | SPOT peptide array binding signal intensity [5]: 8.5 | SPOT peptide array binding signal intensity [6]: ≤ 0 | SPOT peptide array binding signal intensity [7]: 9 | SPOT peptide array binding signal intensity [8]: ≤ 0 | SPOT peptide array binding signal intensity [9]: ≤ 0 | SPOT peptide array binding signal intensity [10]: 4 | SPOT peptide array binding signal intensity [11]: 20 | SPOT peptide array binding signal intensity [12]: ≤ 0 | SPOT peptide array binding signal intensity [13]: ≤ 0 | SPOT peptide array binding signal intensity [14]: ≤ 0 | SPOT peptide array binding signal intensity [15]: 50 | SPOT peptide array binding signal intensity [16]: 1 | SPOT peptide array binding signal intensity [17]: ≤ 0 | SPOT peptide array binding signal intensity [18]: 24.5 | SPOT peptide array binding signal intensity [19]: ≤ 0 | SPOT peptide array binding signal intensity [20]: 2350 | SPOT peptide array binding signal intensity [21]: 1200 | SPOT peptide array binding signal intensity [22]: 6.5 | SPOT peptide array binding signal intensity [23]: ≤ 0 | SPOT peptide array binding signal intensity [24]: 2 | SPOT peptide array binding signal intensity [25]: ≤ 0 | SPOT peptide array binding signal intensity [26]: ≤ 0 | SPOT peptide array binding signal intensity [27]: 22.8 | SPOT peptide array binding signal intensity [28]: 8 | SPOT peptide array binding signal intensity [29]: 5 | SPOT peptide array binding signal intensity [30]: 182 | SPOT peptide array binding signal intensity [31]: 0.5 | SPOT peptide array binding signal intensity [32]: 1 | SPOT peptide array binding signal intensity [33]: ≤ 0 | SPOT peptide array binding signal intensity [34]: ≤ 0 | SPOT peptide array binding signal intensity [35]: 0.5 | SPOT peptide array binding signal intensity [36]: 2.5 | SPOT peptide array binding signal intensity [37]: 1.5 | SPOT peptide array binding signal intensity [38]: ≤ 0 | SPOT peptide array binding signal intensity [39]: 1570 | SPOT peptide array binding signal intensity [40]: 3 | SPOT peptide array binding signal intensity [41]: ≤ 0 | SPOT peptide array binding signal intensity [42]: 1.17 | SPOT peptide array binding signal intensity [43]: 2 | SPOT peptide array binding signal intensity [44]: 3
